# Experimental data taken from PubChem BioAssay.
# “And” between values parts separate entries of the source, which are not always exact repeats. Equal entries are not always repeated. The list shows a part of the results. Results filed as inconclusive are left out. The source made the active and inactive calls.
# Key:
# [1] = target: Solute carrier family 12 member 5 (Homo sapiens) (UniProt Q9H2X9); experiment: KCC2 modulators in sodium-free buffer, confirmation, cell-based, HEK293 KCC2, thallium flux, secondary assay (AID 1713;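 active = thallium flux slope above the same plate's solvent-only control mean plus 3 SD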); settings: FluoZin2 fluorescence, at 10 µM, stronger effect = higher value
# Solute carrier family 12 member 5 (Homo sapiens), sequence (Q9H2X9 whole entry, looked up): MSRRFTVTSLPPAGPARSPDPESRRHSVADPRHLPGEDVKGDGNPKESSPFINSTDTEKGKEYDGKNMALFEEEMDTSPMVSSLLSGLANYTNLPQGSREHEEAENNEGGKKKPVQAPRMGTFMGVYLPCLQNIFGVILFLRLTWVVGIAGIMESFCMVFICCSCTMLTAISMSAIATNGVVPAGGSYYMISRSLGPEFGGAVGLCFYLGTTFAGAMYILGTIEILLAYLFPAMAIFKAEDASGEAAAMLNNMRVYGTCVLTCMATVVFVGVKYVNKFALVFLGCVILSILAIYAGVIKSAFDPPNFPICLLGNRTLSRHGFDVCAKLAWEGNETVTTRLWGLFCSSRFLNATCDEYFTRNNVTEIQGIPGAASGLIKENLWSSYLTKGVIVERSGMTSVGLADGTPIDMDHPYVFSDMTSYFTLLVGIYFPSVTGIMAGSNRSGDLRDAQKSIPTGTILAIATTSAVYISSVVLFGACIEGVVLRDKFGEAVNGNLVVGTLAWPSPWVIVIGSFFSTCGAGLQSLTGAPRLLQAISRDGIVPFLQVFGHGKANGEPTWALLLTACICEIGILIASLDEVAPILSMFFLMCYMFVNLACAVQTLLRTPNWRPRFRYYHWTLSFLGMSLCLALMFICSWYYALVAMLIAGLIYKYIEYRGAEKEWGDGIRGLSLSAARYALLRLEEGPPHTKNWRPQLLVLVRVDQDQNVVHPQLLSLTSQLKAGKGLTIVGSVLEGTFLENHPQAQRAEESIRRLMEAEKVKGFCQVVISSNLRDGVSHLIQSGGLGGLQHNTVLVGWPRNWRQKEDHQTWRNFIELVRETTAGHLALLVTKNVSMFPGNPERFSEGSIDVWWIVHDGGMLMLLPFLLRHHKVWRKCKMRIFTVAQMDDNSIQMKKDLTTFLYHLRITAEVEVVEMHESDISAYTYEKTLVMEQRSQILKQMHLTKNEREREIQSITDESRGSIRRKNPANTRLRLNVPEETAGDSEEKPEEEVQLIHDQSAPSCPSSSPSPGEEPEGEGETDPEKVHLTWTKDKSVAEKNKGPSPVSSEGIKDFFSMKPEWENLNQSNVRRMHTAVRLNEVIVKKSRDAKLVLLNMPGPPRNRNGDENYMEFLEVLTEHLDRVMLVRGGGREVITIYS
# [2] = target: Solute carrier family 12 member 5 (Homo sapiens) (UniProt Q9H2X9); experiment: KCC2 modulators without ouabain present, confirmation, cell-based, HEK293 KCC2, thallium flux, FluoZin2, secondary assay 2 (AID 1715;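 active = thallium flux slope more than 3 SD above or below the plate's solvent-only control mean, mostly below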;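 note: raw slope with 0.1% DMSO as baseline and bumetanide as block control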); settings: HEK293-KCC2, thallium flux FluoZin2 fluorescence; at 10 µM; actives lie on both sides; F/F0 rise rate, 10–20 s post-thallium
# [3] = thallium flux modulation in parental HEK cells, confirmation, counter-screen for KCC2 modulator project, cell-based, counterscreen 1 (AID 1716;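 active = thallium flux rate significantly above the same plate's solvent-only control wells, beyond their mean plus 3 SD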); settings: HEK293 parental cells, thallium flux FluoZin2, ouabain; at 10 µM; baseline-ratio fluorescence slope, 10–20 s after thallium
# [4] = target: Solute carrier family 12 member 5 (Homo sapiens) (UniProt Q9H2X9); experiment: KCC2 inhibitors and activators, ouabain retest, confirmation, HEK-KCC2 cells (AID 1717;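 active = thallium flux slope beyond 3 SD from same-plate DMSO control mean in most replicates, usually higher, sometimes lower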;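 note: slope of initial-normalized fluorescence between seconds 10 and 20 after thallium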); settings: HEK293-KCC2, thallium flux FluoZin2 fluorescence, at 10 µM, bidirectional: low = inhibitor, high = activator
# [5] = native HEK Tl+ uptake effects, second counter-screen – HEK cells, counterscreen 2, counter-screen for KCC2 modulator project, confirmation (AID 1718;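 active = thallium flux slope above the same plate's solvent-control mean plus 3 SD in both duplicate wells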;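 note: run without ouabain in cells lacking the KCC2 cotransporter; slope of fluorescence scaled to its starting value between 10 and 20 s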); settings: HEK293 parental, thallium flux FluoZin-2 fluorescence slope; at 10 µM
# [6] = inhibitors of TNFa-induced NFkB p65 translocation, primary screen, imaging, HUVEC, MLSMR starter and 10KST1 sets (AID 438;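 active = inhibition above 20% together with a positive visual image hit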;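 note: compound added about 3h40 before a 20 min TNFalpha stimulation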;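 for inhibition: signal is the nuclear over cytoplasmic p65 intensity ratio per well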); settings: HUVEC TNFa-induced p65 nuclear translocation; cell count: measured here: nuclei count (cytotoxicity indicator), at 2.08 µM; inhibition: at 2 µM, stronger effect = higher value, 0% TNFa-plus-vehicle, 100% no-TNFa wells
# [7] = inhibitors of mutant huntingtin aggregation, primary screen, imaging, exon1htt(103Q)mCFP cells, high-content imaging (AID 483;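 active = visual image review flags a hit and inhibition of aggregation exceeds 20%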;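 note: compound exposure lasted 3 days before fixation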;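 for nuclei count: percent of the per-plate median nuclei count of sample wells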); settings: exon1htt(103Q)mCFP cell line, aggregate imaging, at 2 µM; inhibition of aggregation: stronger effect = higher value; nuclei count: measured here: cell count, toxicity
# [8] = inhibitors of E-selectin induction by TNFa, primary screen, imaging, HUVEC, immunofluorescence, MLSMR starter and 10KST1 sets (AID 487;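 active = visually confirmed hit in the image check and inhibition above 20%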;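 for inhibition: signal is fraction of cell area covered by stained E-selectin grains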;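 for nuclei count: 100% = median nuclei count of all wells on the same plate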); settings: HUVEC TNFalpha-induced E-selectin immunofluorescence imaging, at 2 µM; inhibition: stronger effect = higher value; nuclei count: measured here: cell number, toxicity
# [9] = DUSP6 inhibitors restoring Erk phosphorylation by chemical complementation, primary imaging in DUSP6-transfected HeLa (AID 609;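 active = compounds giving at least 50% inhibition in the cell-based MKP-3 phosphatase rescue imaging test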;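 for inhibition: phospho-Erk level distribution per well compared with pooled transfected vehicle control wells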); settings: HeLa MKP-3 transfected, phospho-Erk imaging KS statistic, at 10 µM, cells stimulated with TPA for 15 min
# [10] = target: Dual specificity protein phosphatase 6 (Homo sapiens) (UniProt Q16828); experiment: as above; settings: HeLa MKP-3 transfected, phospho-Erk imaging KS statistic; at 10 µM; stronger effect = higher value; cells stimulated with TPA for 15 min
# Dual specificity protein phosphatase 6 (Homo sapiens), sequence (Q16828 whole entry, looked up): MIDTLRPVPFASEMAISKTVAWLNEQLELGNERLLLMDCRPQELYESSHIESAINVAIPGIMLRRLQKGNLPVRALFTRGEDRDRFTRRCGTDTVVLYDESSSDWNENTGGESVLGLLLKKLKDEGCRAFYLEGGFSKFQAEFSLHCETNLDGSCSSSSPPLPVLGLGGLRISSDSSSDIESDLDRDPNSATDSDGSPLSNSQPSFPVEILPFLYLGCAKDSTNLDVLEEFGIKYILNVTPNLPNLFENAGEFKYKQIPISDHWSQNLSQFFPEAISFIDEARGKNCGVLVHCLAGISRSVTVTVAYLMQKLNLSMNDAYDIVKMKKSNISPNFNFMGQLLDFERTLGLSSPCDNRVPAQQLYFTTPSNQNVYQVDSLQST
# [11] = target: Voltage-gated potassium channel subunit beta-2 (Rattus norvegicus) (UniProt P62483); experiment: KvBeta enzyme negative modulators, primary screen, biochemical, NADPH fluorescence (AID 622;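 active = fluorescence slope higher than the sample average by over 3 SD, cut at about -0.22 in these data, passing the limit was not always enough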;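 note: slope of raw intensity against log time taken from 70 to 1610 s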); settings: recombinant KvBeta, 4-cyanobenzaldehyde reduction, at 10 µM, stronger effect = higher value
# Voltage-gated potassium channel subunit beta-2 (Rattus norvegicus), sequence (P62483 whole entry, looked up): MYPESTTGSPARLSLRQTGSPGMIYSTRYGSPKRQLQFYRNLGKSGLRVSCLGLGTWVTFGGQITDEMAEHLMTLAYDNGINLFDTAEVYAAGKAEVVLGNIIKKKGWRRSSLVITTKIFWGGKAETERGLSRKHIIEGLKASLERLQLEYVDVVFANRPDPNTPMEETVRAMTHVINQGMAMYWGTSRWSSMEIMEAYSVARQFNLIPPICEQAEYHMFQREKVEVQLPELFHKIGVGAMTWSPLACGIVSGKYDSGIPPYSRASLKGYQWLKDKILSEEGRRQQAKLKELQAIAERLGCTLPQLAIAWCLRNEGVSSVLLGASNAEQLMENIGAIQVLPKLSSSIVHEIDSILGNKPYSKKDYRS
# [12] = target: Voltage-gated potassium channel subunit beta-2 (Rattus norvegicus) (UniProt P62483); experiment: KvBeta positive modulators, primary screen, biochemical, NADPH fluorescence (AID 623;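 active = NADPH fluorescence slope more negative than the mean of all samples by about 3 SD, 99.7% confidence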;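 note: fluorescence intensity change per second fitted from 20 to 320 s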); settings: Recombinant KvBeta, NADPH fluorescence decrease slope, 10 min; at 10 µM; stronger effect = lower value
# [13] = target: Alpha-2C adrenergic receptor (Homo sapiens) (UniProt P18825); experiment: modulators of alpha2C/GIRK thallium flux, primary screen, cell-based, HEK293 alpha2C/GIRK1/2 (AID 624;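 active = fluorescence slope after compound addition differing from the mean of all screened samples at 99.7% confidence, in either direction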;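 note: slope of fluorescence ratio to pre-addition baseline per second over 15 to 24 s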); settings: thallium flux BTC fluorescence, at 10 µM, actives lie on both sides
# Alpha-2C adrenergic receptor (Homo sapiens), sequence (P18825 whole entry, looked up): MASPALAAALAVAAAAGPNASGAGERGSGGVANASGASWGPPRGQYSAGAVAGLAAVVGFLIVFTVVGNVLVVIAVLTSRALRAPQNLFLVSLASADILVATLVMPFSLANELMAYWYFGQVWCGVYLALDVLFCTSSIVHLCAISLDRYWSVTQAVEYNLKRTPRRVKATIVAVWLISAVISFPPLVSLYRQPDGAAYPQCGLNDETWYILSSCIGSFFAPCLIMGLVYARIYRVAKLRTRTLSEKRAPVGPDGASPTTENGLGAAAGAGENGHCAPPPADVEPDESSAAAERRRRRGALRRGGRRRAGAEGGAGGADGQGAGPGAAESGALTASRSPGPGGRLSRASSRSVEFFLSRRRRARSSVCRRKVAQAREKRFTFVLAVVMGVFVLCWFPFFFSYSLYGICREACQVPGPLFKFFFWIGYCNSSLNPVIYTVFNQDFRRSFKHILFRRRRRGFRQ
# [14] = inhibitors of Chlamydomonas gravitaxis, primary screen, whole organism, Chlamydomonas reinhardtii, WT vs cilia-less mutant, absorbance, 96-well (AID 463189); settings: OD600 absorbance, 2 days, at 10 µM, stronger effect = higher value;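 note: 0% = wild type cc124 cells in DMSO and 100% = ciliumless bld1 mutant cells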
# [15] = inhibitors of Sendai virus-induced IRF3 signaling, primary screen, TLR/RLR signaling modifier project, cell-based, Sendai virus stimulus, luciferase, 10K MLSCN set (AID 602276;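 active = inhibition at or above 50% at 10 µM; inactive = inhibition below 50%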;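 note: firefly luciferase from ISG56 promoter only with Renilla not read in this screen; 0% = Sendai virus plus DMSO and 100% = medium plus DMSO without virus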); settings: HEK293 RL24 IRF3 luciferase reporter, at 10 µM, stronger effect = higher value
# [16] = inhibitors of poly I:C-induced TLR3 signaling, primary screen, cell-based, poly I:C stimulus, luciferase, 10K MLSCN set (AID 602277;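 active = inhibition of the reporter signal at or above 50%; inactive = inhibition below 50%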); settings: HEK293-TLR3 RL24 IRF3 luciferase reporter, at 10 µM, stronger effect = higher value
# PubChem AID 1714 = settings: HEK293-KCC2 + bumetanide/ouabain, thallium flux FluoZin2; at 10 µM; stronger effect = higher value
# [17] = inhibitors of larval lipid processing in zebrafish, primary screen, whole organism, PED6 fluorescence, gall bladder and intestine (AID 686;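 active = a full or partial loss of lipid-probe fluorescence in the fish gall bladder, intestine or both, judged by eye; inactive = no fluorescence loss, or compound toxic to the fish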;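 note: larvae 5 to 7 days old with five fish per well; signal comes from phospholipase A2 cleavage of quenched PED6 carried via bile; overnight exposure to compound and PED6 before scoring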); settings: Zebrafish larvae PED6 lipid processing, fluorescence scoring; screened at 20 µM (by protocol)
# [18] = measured here: cell density z-score
# [19] = measured here: nuclear c-Myc green intensity z-score
# [20] = measured here: nuclear pErk red intensity z-score, stronger effect = higher value
structure (smiles),measurement,setting,value
CCn1c(SCC(=O)c2ccc3ccccc3c2)nnc1-c1cccs1,normalised thallium flux (F/F0 slope),[1],0.00706 (inactive)
same,normalized thallium flux,[2],0.0307 (inactive)
same,thallium flux rate (normalised fluorescence),[3],0.00707 (inactive)
same,"raw Tl+ flux slope (below DMSO = inhibition, above = activation)",[4],0.0159 (active)
same,thallium flux slope,[5],0.0101 (inactive)
CCN(CC)CCNC(=O)c1ccc(NC(C)=O)cc1,cell count,[6],497
same,inhibition,[6],-5.5% (inactive)
same,inhibition of aggregation,[7],-5.6% (inactive)
same,nuclei count,[7],94.5%
same,inhibition,[8],15.6% (inactive)
same,nuclei count,[8],104%
same,z-score,[9]; [18],-0.982
same,z-score,[9]; [19],0.436
same,z-score,[9]; [20],0.661
same,inhibition,[10],5.79% (inactive)
same,fluorescence slope,[11],-0.442 (inactive)
same,NADPH fluorescence slope,[12],-5.7e-05 (inactive)
same,slope,[13],0.00544 (inactive)
same,inhibition,[14],-7.67% (inactive) and -9.65% (inactive)
same,inhibition,[15],12.9% (inactive)
same,inhibition,[16],42.8% (inactive)
CCN(CC)CCN1C(=O)C(O)=C(C(=O)c2ccco2)C1c1ccccn1 (centres undefined),cell count,[6],439
same,inhibition,[6],-6.3% (inactive)
same,inhibition of aggregation,[7],16.5% (inactive)
same,nuclei count,[7],89.2%
same,inhibition,[8],-87.6% (inactive)
same,nuclei count,[8],123%
same,z-score,[9]; [18],0.101
same,z-score,[9]; [19],-1.41
same,z-score,[9]; [20],0.388
same,inhibition,[10],3.5% (inactive)
same,fluorescence slope,[11],-0.431 (inactive)
same,NADPH fluorescence slope,[12],-0.000163 (inactive)
same,slope,[13],0.005 (inactive)
same,inhibition,[14],14.9% (inactive)
same,inhibition,[15],15.6% (inactive)
same,inhibition,[16],18.9% (inactive)
CC(C)(C)c1ccc(C(=O)NCC(=O)OCN2C(=O)c3ccccc3C2=O)cc1,normalized thallium flux,PubChem AID 1714,0.00471 (inactive)
same,normalized thallium flux,[2],0.031 (inactive)
same,thallium flux rate (normalised fluorescence),[3],0.00756 (inactive)
same,"raw Tl+ flux slope (below DMSO = inhibition, above = activation)",[4],0.0171 (inactive)
same,thallium flux slope,[5],0.0105 (inactive)
Cc1ccccc1-c1nc(CS(=O)(=O)CC(=O)N2CCc3ccccc3C2)c(C)o1,normalized thallium flux,PubChem AID 1714,0.00657 (inactive)
same,thallium flux rate (normalised fluorescence),[3],0.00685 (inactive)
same,"raw Tl+ flux slope (below DMSO = inhibition, above = activation)",[4],0.0154 (active)
CCCn1c(=O)c2[nH]c(C3CCCC3)nc2n(CCC)c1=O,cell count,[6],503
same,inhibition,[6],-3.1% (inactive)
same,inhibition of aggregation,[7],26% (inactive)
same,nuclei count,[7],92.4%
same,inhibition,[8],-83.5% (inactive)
same,nuclei count,[8],117%
same,z-score,[9]; [18],0.276
same,z-score,[9]; [19],-0.431
same,z-score,[9]; [20],-1.23
same,inhibition,[10],3.59% (inactive)
same,fluorescence slope,[11],-0.432 (inactive)
same,NADPH fluorescence slope,[12],-7.8e-05 (inactive)
same,slope,[13],0.00398 (inactive)
same,inhibition,[14],4.71% (inactive) and -9.34% (inactive)
same,inhibition,[15],14.1% (inactive)
same,inhibition,[16],38.5% (inactive)
CCO/C([O-])=N/c1c[n+](N2CCOCC2)no1,cell count,[6],669
same,inhibition,[6],9.9% (inactive)
same,inhibition of aggregation,[7],-18.2% (inactive)
same,nuclei count,[7],97.5%
same,inhibition,[8],-28.6% (inactive)
same,nuclei count,[8],122%
same,z-score,[9]; [18],-0.87
same,z-score,[9]; [19],-0.27
same,z-score,[9]; [20],-1.04
same,inhibition,[10],16.8% (inactive)
same,fluorescence slope,[11],-0.482 (inactive)
same,NADPH fluorescence slope,[12],-6e-05 (inactive)
same,slope,[13],0.00537 (inactive)
same,inhibition,[14],2.9% (inactive) and 18.7% (inactive)
same,inhibition,[15],-10.8% (inactive)
same,inhibition,[16],-12.7% (inactive)
NC(N)=NC(=O)c1nc(Cl)c(N)nc1N,cell count,[6],517
same,inhibition,[6],-4.2% (inactive)
same,inhibition of aggregation,[7],-1.5% (inactive)
same,nuclei count,[7],103%
same,inhibition,[8],-76.7% (inactive)
same,nuclei count,[8],114%
same,z-score,[9]; [18],2.22
same,z-score,[9]; [19],-1.45
same,z-score,[9]; [20],-1.51
same,inhibition,[10],30.1% (inactive)
same,fluorescence slope,[11],-0.443 (inactive)
same,NADPH fluorescence slope,[12],-7.2e-05 (inactive)
same,slope,[13],0.00564 (inactive)
same,inhibition,[14],4.19% (inactive) and 21.2% (inactive)
same,inhibition,[15],15.9% (inactive)
same,inhibition,[16],42% (inactive)
C/C(=N\NC(=S)NC1CCCCC1)c1ccc(C)o1,normalized thallium flux,PubChem AID 1714,0.0335 (active)
same,normalized thallium flux,[2],0.0359 (inactive)
same,thallium flux rate (normalised fluorescence),[3],0.017 (active)
same,"raw Tl+ flux slope (below DMSO = inhibition, above = activation)",[4],0.0406 (active)
N#Cc1ccc(C(=O)Nc2nc(-c3cccs3)c(C(=O)C(F)(F)F)s2)cc1,normalised thallium flux (F/F0 slope),[1],0.00795 (inactive)
same,normalized thallium flux,[2],0.033 (inactive)
same,thallium flux rate (normalised fluorescence),[3],0.00821 (inactive)
same,"raw Tl+ flux slope (below DMSO = inhibition, above = activation)",[4],0.0191 (inactive)
C=CCn1c(=S)[nH]c2nc3c(cc2c1=O)COC(C)(C)C3,cell count,[6],590
same,inhibition,[6],-2.3% (inactive)
same,inhibition of aggregation,[7],0.9% (inactive)
same,nuclei count,[7],109%
same,inhibition,[8],-9.4% (inactive)
same,nuclei count,[8],134%
same,z-score,[9]; [18],1.01
same,z-score,[9]; [19],0.551
same,z-score,[9]; [20],-1.17
same,inhibition,[10],3.66% (inactive)
same,fluorescence slope,[11],-0.495 (inactive)
same,NADPH fluorescence slope,[12],-0.00014 (inactive)
same,slope,[13],0.00772 (inactive)
same,outcome,[17],inactive
same,normalized thallium flux,PubChem AID 1714,0.0176 (active)
same,normalized thallium flux,[2],0.0337 (inactive)
same,thallium flux slope,[5],0.0123 (inactive)
same,inhibition,[14],-8.98% (inactive)
same,inhibition,[15],14.5% (inactive)
same,inhibition,[16],-0.984% (inactive)
O=C(O)CS/C(=C\c1ccc(F)cc1)c1nc2ccccc2s1,normalised thallium flux (F/F0 slope),[1],0.0153 (inactive)
same,thallium flux rate (normalised fluorescence),[3],0.00592 (active)
same,"raw Tl+ flux slope (below DMSO = inhibition, above = activation)",[4],0.011 (active)
CC(C)CNC(=S)NC(=O)c1ccc(Cl)cc1,normalized thallium flux,PubChem AID 1714,0.0714 (active)
same,normalized thallium flux,[2],0.0638 (active)
same,thallium flux rate (normalised fluorescence),[3],0.0685 (active)
same,"raw Tl+ flux slope (below DMSO = inhibition, above = activation)",[4],0.0663 (active)
same,thallium flux slope,[5],0.0594 (active)
CC[C@@H](C)[C@@H](C(=O)N1CCN(C(=O)OC(C)(C)C)CC1)n1cc(CCC(=O)O)nn1,normalised thallium flux (F/F0 slope),[1],0.0104 (inactive)
same,normalized thallium flux,[2],0.0349 (inactive)
same,thallium flux rate (normalised fluorescence),[3],0.00923 (active)
same,"raw Tl+ flux slope (below DMSO = inhibition, above = activation)",[4],0.0234 (inactive)
same,thallium flux slope,[5],0.0111 (inactive)
